# Inconclusive results are not listed. Unmarked numbers belong to inactive results. Activity calls are given as the source filed them. The call rests on the fitted dose curve; in most records, active means well fitted inhibition curve with a large enough effect; inconclusive means small, poorly fitted or top-dose-only effect; inactive means no such curve, though single readings can be large or run the other way.
# Target: Luciferin 4-monooxygenase (Photinus pyralis) (UniProt P08659)
# Experiment: FLuc inhibitory activity for the follow-up compounds in a biochemical assay with Km concentrations of substrate
# Details: purified FLuc, Km substrates, luminescence; series mostly up to 57.5 µM; activity change, negative = inhibition: at the top concentration
# Excerpt: NCGC Assay Overview: Firefly (Photinus pyralis) luciferase is one of the most commonly used transcriptional reporters. It is considered one of the more dynamically responsive reporters - that is, responsive to changes in reporter transcription - as it requires no post-translational modifications and is enzymatically active directly after protein synthesis (Wood, 1998). With no endogenous expression in mammalian cells and without the requirement of external excitation, it offers very little background signal, thus generally providing excellent signal to background for most assays. Previous profiling work to determine the prevalence of compounds that affect FLuc enzymatic activity (PubChem AID 411) identified that ~3% of the MLSMR library (then at ~72K) inhibited FLuc. […] Of the compounds identified in this profile that inhibited FLuc, 151 compounds were selected for further analysis, in an effort to better understand their mode of inhibiting FLuc. The assay described here confirms the FLuc inhibitory activity of the 151 compounds.
# NCGC Assay Protocol Summary: Reagents: 50mM Tris acetate, pH 7.5; 10mM Mg acetate; 10uM D-luciferin (Sigma #L9504); 10uM ATP; 0.01% Tween-20; 0.05% BSA; 10nM P. pyralis luciferase (Sigma #L9506) Control compounds used were two known firefly luciferase inhibitors (3-(5-(3-chlorophenyl)-1,2,4-oxadiazol-3-yl)benzoic acid and 5-(2-fluorophenyl)-3-phenyl-1,2,4-oxadiazole), and DMSO. Three microliters containing firefly luciferase substrates in buffer (final concentrations: 50mM Tris acetate, pH 7.5, 10mM Mg acetate, 0.01% Tween-20, 0.05% BSA, 10uM D-luciferin, and 10uM ATP) are dispensed into each well of a Greiner white, solid-bottom 1536-well format plate using a flying reagent dispenser (FRD). These assay plates were then treated with 23nL of compound or DMSO using a Kalypsys pin tool, which allows for delivery of a 12-point intraplate titration of each compound to the assay plate (quantitative HTS), with a final compound concentrations ranging from approximately ~60uM to 0.3nM. One microliter of firefly luciferase in 500mM Tris-acetate buffer was then delivered by FRD to each well for a final enzyme concentration of 10nM. Luciferase activity was then measured using a ViewLux CCD imager (PerkinElmer), with an average exposure time of 2-30 seconds (2X binning, medium/high gain).
# Chain of Luciferin 4-monooxygenase (Photinus pyralis) (P08659 whole entry, looked up): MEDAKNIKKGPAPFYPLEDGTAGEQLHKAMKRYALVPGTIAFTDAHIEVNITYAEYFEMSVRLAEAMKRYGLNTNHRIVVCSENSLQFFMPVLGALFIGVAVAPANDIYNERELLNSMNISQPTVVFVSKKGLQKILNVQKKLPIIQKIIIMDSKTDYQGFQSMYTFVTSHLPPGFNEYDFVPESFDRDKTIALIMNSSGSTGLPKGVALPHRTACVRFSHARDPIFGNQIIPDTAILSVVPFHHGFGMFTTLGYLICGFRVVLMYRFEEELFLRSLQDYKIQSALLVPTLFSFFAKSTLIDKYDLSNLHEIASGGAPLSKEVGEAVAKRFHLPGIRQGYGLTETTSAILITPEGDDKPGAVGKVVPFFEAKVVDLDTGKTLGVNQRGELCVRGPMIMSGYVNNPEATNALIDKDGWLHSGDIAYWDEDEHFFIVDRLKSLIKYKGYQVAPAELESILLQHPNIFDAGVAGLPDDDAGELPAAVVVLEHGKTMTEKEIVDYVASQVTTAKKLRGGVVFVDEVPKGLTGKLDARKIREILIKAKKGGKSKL
Structure (SMILES),Potency,"activity change, negative = inhibition [%]"
COc1cc(OC)cc(-c2nc3ccccc3s2)c1,6.51 µM (active),–
CN(C)c1cccc(C(=O)Nc2ccc(-c3nc4ccccc4s3)cc2)c1,2.91 µM (active),–
CC(=O)Nc1cccc(-c2nc3ccccc3s2)c1C,23.1 µM (active),–
O=S(=O)(c1ccc(-c2nc3ccccc3s2)cc1)N1CCCC1,–,-0.117
CC(C)(C)NC(=O)c1ccccc1-c1nc2ccccc2s1,–,-8.09
CCOC(=O)N1CCN(CC(=O)Nc2nc3ccc(OC)cc3s2)CC1,–,-13.5
COc1ccc2nc(NC(=O)c3ccc4ncsc4c3)sc2c1,1.63 µM (active),–
COc1ccccc1C(=O)Nc1ccc(C(=O)O)cc1,–,-16.1
CCOc1ccc2nc(NC(=O)c3ccoc3C)sc2c1,0.651 µM (active),–
CC(=O)Oc1ccc(C(=O)Nc2ccccc2C(=O)Nc2ccc(C(=O)O)cc2)cc1,5.8 µM (active),–
Cc1ccc(C(=O)Nc2ccc(C(=O)O)cc2)cc1S(=O)(=O)Nc1ccccc1,–,18.1
Nc1ccc(-c2nc3cc(N)ccc3s2)cc1,0.819 µM (active),–
COc1ccc(C(=O)Nc2cccc(C(=O)O)c2)cc1S(=O)(=O)N1CCCC1,5.17 µM (active),–
O=C(Nc1cccc(-c2nc3ccccc3s2)c1)c1cc(-n2cnnc2)ccc1Cl,11.6 µM (active),–
COc1cc(C(=O)Nc2cc(C)c(O)c(-c3nc4ccccc4s3)c2)cc(OC)c1OC,–,-10.3
CCCC(=O)Nc1nc2ccc(OCC)cc2s1,13 µM (active),–
O=C(Cc1ccccc1)Nc1ccc(C(=O)Nc2ccccc2C(=O)O)cc1,20.6 µM (active),–
O=C(Nc1ccccc1C(=O)O)c1cc(S(=O)(=O)NCc2ccccc2)ccc1Cl,–,-4.34
O=C(O)c1cccc(NC(=O)c2ccccc2NC(=O)c2ccccc2F)c1,18.3 µM (active),–
Nc1ccc2nc(-c3ccc(O)cc3)sc2c1,0.41 µM (active),–

Structure (SMILES),Potency,"activity change, negative = inhibition [%]"
CN(C)S(=O)(=O)c1ccc(C(=O)Nc2ccccc2C(=O)O)cc1,13 µM (active),–
O=C(Nc1ccccc1C(=O)O)c1ccc(NC(=O)C2CCCCC2)cc1,11.6 µM (active),–
Cc1ccc(S(=O)(=O)N2CCOCC2)cc1C(=O)Nc1ccccc1C(=O)O,–,-19.3
Nc1ccc(C(=O)Nc2ccccc2C(=O)O)cc1,7.3 µM (active),–
COc1cccc(OC)c1C(=O)Nc1cccc(C(=O)Nc2cccc(C(=O)O)c2)c1,5.8 µM (active),–
O=C(Nc1cccc(-c2nc3ccccc3s2)c1)C1=COCCO1,18.3 µM (active),–
Cc1ccc2sc(-c3ccc(N)cc3)nc2c1,0.183 µM (active),–
Nc1ccc(-c2nc3ccc(C(=O)O)cc3s2)cc1,0.0073 µM (active),–
Nc1ccccc1C(=O)Nc1cccc(C(=O)O)c1,2.06 µM (active),–
Cc1c(NC(=O)c2cc(-n3cnnc3)ccc2Cl)cccc1-c1nc2ccccc2s1,0.58 µM (active),–
CCOc1c(Cl)cc(C(=O)Nc2ccccc2C(=O)O)cc1Cl,18.3 µM (active),–
O=C(O)c1ccc(NC(=O)c2cccc(NC(=O)c3cccs3)c2)cc1,9.19 µM (active),–
O=C(O)c1ccccc1NC(=O)c1ccccc1Nc1ccccc1,18.3 µM (active),–
COc1ccc(CC(=O)Nc2cccc(C(=O)Nc3ccccc3C(=O)O)c2)cc1OC,41.1 µM (active),–
O=C(O)c1cccc(NC(=O)c2cccc(NC(=O)C3CCCO3)c2)c1 (stereo not given),0.919 µM (active),–
Cc1ccc2sc(-c3ccc(NC(=O)c4cc(-n5cnnc5)ccc4Cl)cc3)nc2c1,6.51 µM (active),–
Cc1ccccc1C(=O)Nc1cccc(C(=O)Nc2ccccc2C(=O)O)c1,32.6 µM (active),–
CN(C)S(=O)(=O)c1ccc(C(=O)Nc2cccc(C(=O)O)c2)cc1,10.3 µM (active),–
COc1ccc(-c2nc3ccccc3s2)cc1O,0.146 µM (active),–
CCOc1ccc2nc(NC(=O)Cc3cccs3)sc2c1,10.3 µM (active),–

# — PubChem BioAssay AID602357 (National Center for Advancing Translational Sciences (NCATS), 2012)
